# TR SRC2 fluor cs = Texas Red fluorescence interference in TRb-SRC2 counter-screen. TRb/SRC2 Texas Red total fluorescence interference. Potency, µM (titrated, usually from 106 µM), inactives show top-dose fluorescence change, negative = quenching. 0.29% of 280,000 active. AID 1479; active = well fitted curve in either direction with a large enough effect; inconclusive = small, poorly fitted or top-dose-only effect
#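 Human TRβ ligand-binding domain (0.6 uM) and Texas Red SRC2 peptide (20 nM) in Tris buffer with 1 uM T3 and 5% DMSO were incubated with pinned compound for 5 hr at ambient temperature. Total fluorescence was computed as S + 2P (555/632 nm).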
# Tau fibril FP = tau fibrillization inhibition (FP) | K18 P301L tau heparin fibrillization, Alexa594 FP, 6 h | Potency, µM (titrated, usually from 57.7 µM), for the others: top-dose activity, negative = inhibition, hits mostly inhibitors | 0.39% of 280,000 active | AID 1468; also: nearly all actives have a fitted effect of over 55% in size
# Target sequence (P10636 561-689 P618L limits assumed): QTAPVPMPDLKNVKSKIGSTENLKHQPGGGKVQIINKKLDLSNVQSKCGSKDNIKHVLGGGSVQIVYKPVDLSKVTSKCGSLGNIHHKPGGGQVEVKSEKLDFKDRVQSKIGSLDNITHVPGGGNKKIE
#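 Quantitative HTS format: compounds meet 15 uM recombinant K18 P301L tau and Alexa 594-tau tracer in 100 mM sodium acetate pH 7; 20 uM heparin triggers fibrillization at 37 C over 6 hr; FP gives the signal.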
# Tau fibril ThT = inhibitors of human tau fibril formation, thioflavin T binding | P10636 | recombinant tau K18 P301L, heparin-induced fibrillization, ThT fluorescence | Potency, µM (doses to about 57.4 µM), for inactives: top-dose activity, negative = inhibition, actives largely listed as inhibitors | 2.1% of 270,000 active | AID 1460; also: nearly all actives have a fitted effect of over 55% in size
#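 Heparin-induced (20 uM) aggregation of recombinant human K18 P301L tau, 15 uM unlabeled with 0.24 uM labeled, pH 7 acetate buffer, 6 hr at 37 C with compound. Fibrils quantified by 30 uM ThT fluorescence after 1 hr ambient incubation.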
# TRb SRC2 PPI = TRbeta-SRC2 interaction inhibition | P10828 | TRbeta-SRC2 peptide binding, fluorescence polarization; receptor liganded with 1 µM T3 | Potency, µM (highest dose often 106 µM), without a hit: at the highest dose activity change, negative = inhibition, actives largely listed as inhibitors | 0.065% of 280,000 active;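 also: plate controls were bound peptide for no effect and peptide without receptor for full effect; nearly all actives have a fitted effect of over 50% in size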
# Target sequence (P10828 whole entry, looked up): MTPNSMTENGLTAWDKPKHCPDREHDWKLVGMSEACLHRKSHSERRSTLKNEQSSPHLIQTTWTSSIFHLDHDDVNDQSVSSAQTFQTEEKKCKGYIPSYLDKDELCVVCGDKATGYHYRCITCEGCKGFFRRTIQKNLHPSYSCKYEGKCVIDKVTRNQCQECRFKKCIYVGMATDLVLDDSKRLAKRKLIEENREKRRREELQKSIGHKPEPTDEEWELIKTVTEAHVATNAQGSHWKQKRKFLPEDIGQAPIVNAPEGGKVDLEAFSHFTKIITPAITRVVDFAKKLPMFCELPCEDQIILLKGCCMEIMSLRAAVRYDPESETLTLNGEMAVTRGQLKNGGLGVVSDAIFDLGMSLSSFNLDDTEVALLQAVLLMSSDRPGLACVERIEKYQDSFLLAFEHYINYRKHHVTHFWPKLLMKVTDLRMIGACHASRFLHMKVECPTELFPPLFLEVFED
#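 Decrease in fluorescence polarization of 20 nM Texas Red SRC2 coactivator peptide flagged inhibition of its binding to 0.6 uM TRb LBD; 1 uM T3 included, incubation 5 hr, ex 555/em 632 nm.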
# Tau fluor counter = counter-screen for tau fibril formation inhibitors; Potency, µM (highest dose often 57.7 µM), without a hit: at the top dose activity change, negative = decrease; tau K18 P301L Alexa594 fluorescence, heparin fibrillization; 0.93% of 280,000 active; also: nearly all actives have a fitted effect of over 55% in size
#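 Human tau K18 P301L (15 uM unlabeled, 0.24 uM Alexa 594-labeled) in 100 mM sodium acetate pH 7 with 20 uM heparin, 6 hr at 37 C. ThT 30 uM added, 1 hr ambient; Alexa 594 FP and total fluorescence read at 555/632 nm.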
# * hit, by the source's call; u = inconclusive; x = no result shown; [ ] = remark or other dose. The list is not random: actives were taken first. Their share in the collection is about 3.1%. Unless noted, calls follow the shape of the dose curve; as a rule, active = well fitted curve in the direction sought with a large enough effect; inconclusive = small, poorly fitted or top-dose-only effect, or another doubt; inactive = no such curve, though single readings can be large; an effect the other way counts as inactive or inconclusive. Unless noted, % is scaled to controls: 0 for no effect and ±100 for the full control effect; potency is read from the fitted curve at half-maximal effect.
SMILES,TR SRC2 fluor cs,Tau fibril FP,Tau fibril ThT,TRb SRC2 PPI,Tau fluor counter
O=C(Cc1nc2ccccc2[nH]1)c1ccc([N+](=O)[O-])cc1,-2%,u,16µM*,-1%,u
Nc1cccc2c1C(=O)N(C(=O)/C=C/c1cccc(Br)c1)C2=O,-2%,u,25µM*,4%,-24%
COC(=O)c1sc2nc(-c3ccco3)ccc2c1N,u,1%,7.1µM*,-16%,u
COc1ccc(C(=O)C2CCCN(C(=O)CCc3ccccn3)C2)c(C)c1 (configuration not stated),0%,1%,-5%,1%,-7%
Cc1[nH]c2ccccc2c1C(C#N)(C#N)C1C(=O)c2ccccc2C1=O,-4%,u,6.3µM*,-1%,4.5µM*[quencher]
Cc1cc(-c2csc(NCc3ccccc3)n2)c(C)n1C,5%,-14%,u,-9%,u
CCOC(=O)C1CCCN(S(=O)(=O)c2ccc3c(c2)N(C)C(=O)CC(=O)N3C)C1 (configuration not stated),-1%,1%,-1%,4%,-20%
COc1ccc(C2CC(=O)c3c(C)nc(N4CCN(C=O)CC4)nc3C2)c(OC)c1 (configuration not stated),5%,-3%,-13%,6%,-16%
Cc1cccc(N=Nc2c(N)n[nH]c2-c2ccc(Cl)cc2)c1,-1%,u,u,-4%,8.9µM*[quencher]
COc1ccc(NC(=O)C(=O)NCc2ccco2)c(OC)c1,4%,-9%,-17%,-5%,-22%
C/C(=N\NC(=O)CCC(=O)O)c1c(-c2ccccc2)c2cc(Br)ccc2[nH]c1=O,-1%,5%,x,-2%,3%
CCN(CC)c1nc2c3c(nc4c(c3c1C#N)CC(=O)N4c1ccc(Cl)cc1)NC(C)=N2,-2%,u,16µM*,5%,u
Cc1cc(/C=N/NC(=O)C(=O)NCc2ccccn2)c(C)n1-c1ccccc1,0%[53 µM],1%,-7%,7%[53 µM],8%
CN(c1ccc(O)cc1)c1nc(-c2cccs2)cs1,-2%,4%[2.34 µM],-2%,1%,5%[2.34 µM]
Cc1ccc2c(=O)cc(C(=O)Nc3ccc(S(=O)(=O)N4CCC(C)CC4)cc3)oc2c1C,u,-18%,5%,1%,u
CCN(c1ccccc1)S(=O)(=O)c1ccc2[nH]cc(C(=O)NCc3ccc(C)cc3)c(=O)c2c1,-55%,3.5µM*,11%,-12%,u
COc1ccccc1NS(=O)(=O)/C=C/c1ccccc1,0%,2%,-10%,8%,-15%
CCCOc1ccc(CNC(=O)c2ccc(C)c(-n3c(C)nc4cccnc43)c2)cc1,-1%,5%,7%,5%,0%
O=C(Nc1ccc(-n2ccc(C(F)(F)F)n2)cc1)Nc1cccc(Cl)c1,-1%,3.5µM*,13%,6%,u
O=C(Cc1ccccc1Cl)NC1(O)C(=O)c2ccccc2C1=O,0%,u,2.8µM*,-17%,-29%
CC(C)=NNc1cc([N+](=O)[O-])cc2c1C(=O)N(C)S2=O (configuration not stated),1%,-16%,u,-4%,2%
CCC/C=C/C1C(=O)C2OC2C2(OCC(CC)(CC)CO2)C1CO (configuration not stated),-1%[11.2 µM],9%[11.6 µM],u,3%[11.2 µM],-2%[11.6 µM]
O=C1NC(=S)S/C1=C\c1coc2ccc(O)cc2c1=O,-25%,-2%,1.1µM*,19%,-26%
CNc1ccc(/C=C2\COc3ccccc3C2=O)cc1[N+](=O)[O-],0%,-2%,1.6µM*,-9%,-12%
O=C(Oc1cccc(C(=S)N2CCOCC2)c1)c1cc([N+](=O)[O-])cc([N+](=O)[O-])c1,-1%,-1%,u,-4%,20µM*[quencher]
SMILES,TR SRC2 fluor cs,Tau fibril FP,Tau fibril ThT,TRb SRC2 PPI,Tau fluor counter
CN(C)c1ccc(/C=N/NC(=O)c2ccccn2)cc1,-6%,-11%,u,5%,-18%
CC1=C(C#N)c2nc(N)c(C#N)c(C)c2/C1=C\c1ccc(C)cc1,30%,u,18µM*,-19%,u
CC[C@H]1[C@@H]2C=C[C@@H]3[C@H]4C/C=C\C(=O)NCCC[C@@H]5NC(=O)C(=C5O)C(=O)CC[C@@H]4C[C@@H]3[C@H]2C[C@H]1C,0%,-7%,-1%,-4%,-4%
CCN1C(=O)C=CC1=O,0%,u,-2%,1%,5%
Cc1ccc(Cl)cc1NC(=O)Nc1cn(CC(C)C)c(=O)c2ccccc12,0%,1%,-2%,-1%,u
CCOC(=O)c1c(NC(C)=O)sc2c1CCC(C=O)=C2Sc1ccccc1,-6%,u,14µM*,-5%,u
Cc1[nH][nH]c(=O)c1C(c1c(C)[nH][nH]c1=O)c1cn(C)c2ccccc12,-5%,4%,6%,-13%,9%
O=[N+]([O-])c1ccc(S(=O)(=O)Nc2ccc(-c3csc(-c4ccccc4)n3)cc2)cc1,0%,-7%,u,11%,8.9µM*[quencher]
Cc1ccc(-c2csc(NC(=O)C3=NN(C4CCS(=O)(=O)C4)C(=O)CC3)n2)cc1 (configuration not stated),-3%,-6%,x,-5%,-11%
O=C1c2ccccc2C(=O)C12OC2c1cccc2ccccc12 (configuration not stated),6%,4.5µM*,2.5µM*,-1%,-13%
O=C1/C(=C\c2ccco2)SC(=S)N1C1CCS(=O)(=O)C1 (configuration not stated),-9%,u,25µM*,10%,u
CN(C)c1ccc(C(=O)Nc2sc(Nc3ccccc3)nc2C(N)=O)cc1,-2%,-1%,1.1µM*,-4%,11µM*[quencher]
O=C(Nc1ccccc1)c1cccc2c(=O)c3c([nH]c12)CCCC3,2%,7%,6%,3%,0%
CN1C(=O)C(O)(c2sc(N)nc2-c2ccccc2)c2ccccc21 (configuration not stated),-2%,3%,-14%,-5%,-1%
COc1cccc(C(=O)Nc2ccc(C(=O)OCc3cc(=O)n4cc(C)sc4n3)cc2)c1,-4%,-15%,-9%,4%,-19%
COc1cc(NC(=O)CSC2=Nc3ccccc3N=C(c3ccc(F)cc3)C2)cc(OC)c1,-3%,-12%,6%,1%,-25%
COc1cccc(C2CC(=O)N3CN(C4CCCCC4)CSC3=C2C#N)c1 (configuration not stated),-1%,u,35µM*,0%,-24%
O=C(Cc1ccccc1)Nn1c(O)c(/C=C2\C=Nc3ccccc32)sc1=S,-4%,u,2.5µM*,4%,7.9µM*[quencher]
COc1cccc(NC2=Nc3cccc4cccc2c34)c1,4%,15%,11µM*,6%,u
Cc1nn(-c2ccccn2)c2c1C(=O)C(Br)CC2 (configuration not stated),-11%,3.2µM*,2.8µM*,u,u

# Bioassay records (PubChem BioAssay)
